Data from PubChem BioAssay (Tox21).
“And” between values parts separate entries of the source, which are not always exact repeats. Equal values may be shown once. Records with an inconclusive call do not appear. A structure can be active in one record and inactive in another. The source made the active and inactive calls. Calls come from the whole dose curve; as a rule, active = well fitted curve in the direction sought with a large enough effect in the repeat runs; inconclusive = weak or mixed curves; inactive = no such curve, though single readings can be large; an effect the other way counts as inactive or inconclusive.

How the values were obtained:
[1] = Caspase-3/7 induction in HepG2 cells by small molecules, qHTS assay (AID 1346978); note: nearly all actives have a fitted effect of over 15% in size
Procedure, shortened: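 Wild-type HepG2 cells, 2,000/well, settled 5 hr at 37 C and 5% CO2, then compound-treated for 17 hr; caspase-3/7 activity read by luminescent Caspase-Glo 3/7 after 30 min at room temperature.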

[2] = Caspase-3/7 induction in CHO-K1 cells by small molecules, qHTS cell viability counter screen (AID 1346979); note: nearly all actives have a fitted effect of over 35% in size; note: potency is the fitted concentration of half-maximal effect
Procedure, shortened: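 Following a 5hr settling period, CHO-K1 cells at 1,500 per well received DMSO-dissolved compounds. Cell viability was quantified 16hr later by CellTiter-Fluor fluorescence, measured after 1hr with reagent at 37C.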

[3] = Caspase-3/7 induction in CHO-K1 cells by small molecules, qHTS assay (AID 1346980); note: nearly all actives have a fitted effect of over 15% in size
Procedure, shortened: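 Wild-type CHO-K1 cells exposed to compounds for 17hr at 37 C, 5% CO2. Caspase-3/7 activity then measured by Caspase-Glo 3/7 luminescence after 30min at room temperature.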

[4] = Caspase-3/7 induction in HepG2 cells by small molecules, qHTS cell viability counter screen (AID 1346981); note: nearly all actives have a fitted effect of over 30% in size; note: potency is the fitted concentration of half-maximal effect; for activity change, negative = cytotoxicity: series mostly up to about 92 µM
Procedure, shortened: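 Cell viability is measured as a cytotoxicity counter screen alongside the Caspase-Glo 3/7 readout in identical wells. Wild-type HepG2 cells are treated with test compounds for 16 hr at 37 C before CellTiter-Fluor addition and a 1-hr incubation.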

[5] = biological target: Nuclear receptor subfamily 1 group I member 2 (Rattus norvegicus) (UniProt Q9R1A7); experiment: Rat pregnane X receptor (rPXR) activation by small molecules, qHTS assay (AID 1346983); conditions: rPXR luciferase reporter cells, One-Glo luminescence, 24 h; max activation: stronger effect = higher value; note: nearly all actives have a fitted effect of over 20% in size; note: potency is the fitted concentration of half-maximal effect
Procedure, shortened: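 Cell-based rPXR activation assay: rPXR cells, 2,000 per well, rested 5hr at 37 C, then exposed to compounds in DMSO for 24 hr at 37 C. Luciferase activity read by One-Glo luminescence after 30 min at room temperature.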

[6] = biological target: Cytochrome P450 2D6 (Homo sapiens) (UniProt P10635); experiment: Cytochrome P450 Family 2 Subfamily D Member 6 (CYP2D6) small molecule antagonists: luciferase reporter qHTS assay (AID 1671196); note: nearly all actives have a fitted effect of over 50% in size; note: potency is the fitted concentration of half-maximal effect
Procedure, shortened: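 Enzyme and proluciferin substrate were first combined with test chemical for 10 min at room temperature. Adding NADPH regeneration solution started a 1 h reaction, stopped with luciferin detection reagent and read by luminescence 20 min later.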

[7] = biological target: Nuclear receptor subfamily 1 group I member 2 (Homo sapiens) (UniProt O75469); experiment: Human pregnane X receptor (PXR) small molecule agonists, qHTS assay (AID 1346982); note: nearly all actives have a fitted effect of over 35% in size; note: potency is the fitted concentration of half-maximal effect
Procedure, shortened: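 Cells: HepG2 stably carrying PXR-Luc. Medium held 5% charcoal-stripped FBS. Compounds in DMSO added after 5 hr plating, incubated 24 hr, then luminescence quantified with ONE-Glo.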

[8] = biological target: Cytochrome P450 2C19 (Homo sapiens) (UniProt P33261); experiment: Cytochrome P450 Family 2 Subfamily C Member 19 (CYP2C19) small molecule antagonists: luciferase reporter qHTS assay (AID 1671197); note: nearly all actives have a fitted effect of over 65% in size; note: potency is the fitted concentration of half-maximal effect
Procedure, shortened: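 CYP2C19 P450-Glo, 1536-well qHTS. Cpd + enzyme/proluciferin substrate 10 min RT; + NADPH regen, 37C 1 h; stop with luciferin detection reagent, 20 min RT, luminescence (RLU). Pos ctrl ketoconazole.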

[9] = biological target: Nuclear receptor subfamily 1 group I member 2 (Homo sapiens) (UniProt O75469); experiment: CYP3A4 induction through human pregnane X receptor (PXR) by small molecules, qHTS assay (AID 1346984); note: nearly all actives have a fitted effect of over 40% in size
Procedure, shortened: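 Quantitative HTS in DPX-2 cells, i.e. HepG2 transfected with PXR response element and CYP3A4-promoter luciferase. Compounds in DMSO incubated 24hr at 37C; then P450-Glo CYP3A4 substrate, 3uM final, 3hr; One-Glo luminescence.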

[10] = biological target: Nuclear receptor subfamily 1 group I member 2 (Homo sapiens) (UniProt O75469); experiment: Human pregnane X receptor (PXR) activation by small molecules, qHTS assay (AID 1346985); note: nearly all actives have a fitted effect of over 40% in size
Procedure, shortened: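 DPX-2 cells (HepG2 co-transfected with a PXR response element and a CYP3A4-promoter luciferase construct) were seeded at 2,000 per well, rested 5 hr at 37C, then exposed to DMSO-dissolved compounds for 24 hr. Activation was read as luciferase luminescence.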
% is set by controls: 0 for no effect and ±100 for the full control effect.

Sequence of Cytochrome P450 2C19 (Homo sapiens) (P33261 whole entry, looked up): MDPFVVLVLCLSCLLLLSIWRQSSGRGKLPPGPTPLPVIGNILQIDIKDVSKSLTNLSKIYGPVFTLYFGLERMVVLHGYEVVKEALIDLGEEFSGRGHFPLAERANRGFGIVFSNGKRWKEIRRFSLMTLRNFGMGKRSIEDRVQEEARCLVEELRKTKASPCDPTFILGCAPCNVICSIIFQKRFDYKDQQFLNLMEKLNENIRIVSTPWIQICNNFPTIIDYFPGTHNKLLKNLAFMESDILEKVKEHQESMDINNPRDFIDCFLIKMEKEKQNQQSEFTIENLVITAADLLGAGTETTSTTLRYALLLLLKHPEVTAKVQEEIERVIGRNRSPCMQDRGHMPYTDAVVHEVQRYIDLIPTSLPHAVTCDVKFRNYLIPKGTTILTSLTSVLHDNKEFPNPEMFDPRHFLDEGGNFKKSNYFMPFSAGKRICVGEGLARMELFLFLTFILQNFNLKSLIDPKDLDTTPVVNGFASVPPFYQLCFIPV
Sequence of Nuclear receptor subfamily 1 group I member 2 (Homo sapiens) (O75469 whole entry, looked up): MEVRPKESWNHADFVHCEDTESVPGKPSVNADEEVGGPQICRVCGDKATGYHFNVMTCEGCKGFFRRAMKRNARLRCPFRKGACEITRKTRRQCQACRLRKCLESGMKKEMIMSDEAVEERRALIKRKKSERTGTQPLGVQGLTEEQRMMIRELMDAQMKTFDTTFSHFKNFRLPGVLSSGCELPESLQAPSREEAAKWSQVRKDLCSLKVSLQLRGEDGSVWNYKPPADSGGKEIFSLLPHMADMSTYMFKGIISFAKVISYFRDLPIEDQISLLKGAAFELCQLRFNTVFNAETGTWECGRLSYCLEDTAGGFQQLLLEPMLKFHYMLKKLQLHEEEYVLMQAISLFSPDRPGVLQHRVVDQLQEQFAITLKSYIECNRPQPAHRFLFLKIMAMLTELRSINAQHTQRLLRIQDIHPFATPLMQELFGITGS
Sequence of Nuclear receptor subfamily 1 group I member 2 (Rattus norvegicus) (Q9R1A7 whole entry, looked up): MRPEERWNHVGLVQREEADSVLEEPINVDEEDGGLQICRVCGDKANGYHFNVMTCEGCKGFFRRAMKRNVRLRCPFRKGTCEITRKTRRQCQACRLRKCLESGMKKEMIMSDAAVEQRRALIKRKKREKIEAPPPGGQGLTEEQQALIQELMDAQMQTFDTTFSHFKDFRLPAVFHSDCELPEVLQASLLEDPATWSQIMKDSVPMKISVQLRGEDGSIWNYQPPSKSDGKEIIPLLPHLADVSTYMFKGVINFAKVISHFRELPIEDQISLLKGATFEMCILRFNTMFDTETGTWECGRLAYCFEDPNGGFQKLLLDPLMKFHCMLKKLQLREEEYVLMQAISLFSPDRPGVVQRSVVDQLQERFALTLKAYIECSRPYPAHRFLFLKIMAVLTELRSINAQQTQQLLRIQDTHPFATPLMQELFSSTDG
Sequence of Cytochrome P450 2D6 (Homo sapiens) (P10635 whole entry, looked up): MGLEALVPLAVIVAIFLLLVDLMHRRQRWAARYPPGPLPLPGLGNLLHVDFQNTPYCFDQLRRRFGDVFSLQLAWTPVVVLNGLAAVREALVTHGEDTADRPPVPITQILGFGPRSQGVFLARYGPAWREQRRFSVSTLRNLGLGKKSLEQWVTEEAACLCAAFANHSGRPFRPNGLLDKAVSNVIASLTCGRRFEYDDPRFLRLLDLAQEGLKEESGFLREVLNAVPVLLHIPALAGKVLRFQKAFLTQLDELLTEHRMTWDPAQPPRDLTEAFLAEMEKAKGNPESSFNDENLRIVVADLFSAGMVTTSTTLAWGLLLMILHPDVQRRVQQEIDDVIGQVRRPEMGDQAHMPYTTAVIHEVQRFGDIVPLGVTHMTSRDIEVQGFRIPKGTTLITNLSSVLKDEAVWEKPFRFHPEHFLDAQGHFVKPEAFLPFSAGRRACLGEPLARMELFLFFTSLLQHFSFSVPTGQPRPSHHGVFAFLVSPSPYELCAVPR

C=C[C@@]1(C)CC(=O)[C@]2(O)[C@@]3(C)[C@@H](O)CCC(C)(C)[C@@H]3[C@H](O)[C@H](OC(C)=O)[C@@]2(C)O1
inactive: Potency [1] | Potency [3] | Potency [4]
63.3 µM (active) and inactive: Potency [6]
active: Potency [2] 68.6 µM | Potency [5] 5.01 µM

Cc1cccc(Nc2ccccc2C(=O)O)c1C
inactive: Potency [1] | Potency [2] | Potency [3] | Potency [4] | Potency [6]
48.6 µM (active) and inactive: Potency [7]

C=CCCCCCCCCCC
inactive: Potency [1] | Potency [2] | Potency [3] | Potency [4] | Potency [7] | Potency [6] | Potency [8]

Nc1ccc(N)c(Cl)c1
active: Potency [2] 61 µM and 54.5 µM | Potency [4] 68.5 µM | Potency [7] 21.6 µM and 48.6 µM | Potency [6] 12.6 µM and 22.4 µM
inactive: Potency [1] | Potency [3]

CC(=O)OC(C)C
inactive: Potency [1] | Potency [2] | Potency [3] | Potency [4] | Potency [7] | Potency [6] | Potency [8]

Nc1ccc(O)c(N)c1
inactive: Potency [1] | Potency [3] | Potency [7]
active: Potency [2] 60.7 µM and 30.6 µM | Potency [4] 54.1 µM and 48.6 µM | Potency [6] 35.3 µM and 31.7 µM | Potency [8] 35.3 µM and 35.6 µM

CC(=O)Oc1ccc(C(c2ccc(OC(C)=O)cc2)c2ccccn2)cc1
inactive: Potency [1] | Potency [2] | Potency [3] | Potency [4]
35.4 µM (active) and inactive: Potency [6]
54.2 µM (active) and inactive: Potency [7]
active: Potency [8] 7.92 µM and 24.5 µM

CC1(C)OC(=O)NC1=O
inactive: Potency [1] | Potency [2] | Potency [3] | Potency [4] | Potency [6] | Potency [8]

CC(=O)Nc1ccc2c(c1)Cc1cc(NC(C)=O)ccc1-2
active: Potency [7] 17.2 µM and 7.7 µM
inactive: Potency [1] | Potency [2] | Potency [3] | Potency [4] | Potency [6] | Potency [8]

COC(=O)c1ccc(C)cc1
inactive: Potency [1] | Potency [2] | Potency [3] | Potency [4] | Potency [7] | Potency [6] | Potency [8]

CN(C)C
inactive: Potency [1] | Potency [2] | Potency [3] | Potency [4] | Potency [7] | Potency [6] | Potency [8]

NC[C@H](O)c1ccc(O)c(O)c1
inactive: Potency [1] | Potency [2] | Potency [3] | Potency [7] | max activation [5] -0.838% | Potency [9] | Potency [10] | Potency [6]

c1ccc2c(c1)[nH]c1ccccc12
39.2 µM (active) and inactive: Potency [6]
inactive: Potency [1] | Potency [2] | Potency [3] | Potency [4]
active: Potency [7] 47.7 µM and 61.1 µM | Potency [8] 7.83 µM and 7.96 µM

O=C1CCc2ccccc2O1
inactive: Potency [1] | Potency [2] | Potency [3] | Potency [4] | Potency [7] | Potency [6]
31.9 µM (active) and inactive: Potency [8]

NCCOCCO
inactive: Potency [1] | Potency [2] | Potency [3] | Potency [4] | Potency [7] | Potency [6] | Potency [8]

[Na+]
inactive: Potency [1] | Potency [2] | Potency [3] | Potency [4] | Potency [7] | Potency [6]

CCCOCCO
inactive: Potency [1] | Potency [2] | Potency [3] | Potency [4] | Potency [7] | Potency [6] | Potency [8]

C=CCNCC=C
inactive: Potency [1] | Potency [2] | Potency [3] | Potency [4] | Potency [7] | Potency [6]
active: Potency [8] 39.8 µM

COc1ccc2nc(N)sc2c1
inactive: Potency [1] | Potency [2] | Potency [3] | Potency [4]
active: Potency [7] 48.6 µM and 21.7 µM | Potency [6] 10 µM and 63.3 µM | Potency [8] 39.9 µM and 71 µM

C=C[C@H]1CN2CC[C@H]1C[C@@H]2[C@@H](O)c1ccnc2ccc(OC)cc12
inactive: Potency [1] | Potency [2] | Potency [3] | Potency [4] | max activation [5] -2.45%

Clc1ccc(Sc2cc(Cl)c(Cl)cc2Cl)cc1
59.5 µM (active) and inactive: Potency [7]
active: Potency [8] 6.92 µM and 3.17 µM
inactive: Potency [1] | Potency [2] | Potency [3] | Potency [4] | Potency [6]

CNC[C@H](O)c1ccc(O)c(O)c1
inactive: Potency [1] | activity change, negative = cytotoxicity [2] 0.265% [at 19 µM] | Potency [3] | Potency [7] | max activation [5] 1.67% | Potency [9] | Potency [10]

CCCCCCCCCCCCCO
inactive: Potency [1] | Potency [2] | Potency [3] | Potency [4] | Potency [7] | Potency [6]

O=C(O)c1ccc(O)cc1
inactive: Potency [1] | Potency [2] | Potency [3] | Potency [4] | Potency [7] | Potency [6] | Potency [8]

O=C(O)CCCCCCCCCCCC(=O)O
inactive: Potency [1] | Potency [2] | Potency [3] | Potency [4] | Potency [7]
active: Potency [6] 17.6 µM | Potency [8] 17.6 µM and 39.9 µM

Oc1c(Cl)ccc(Cl)c1Cl
79.5 µM (active) and inactive: Potency [8]
active: Potency [6] 71 µM
inactive: Potency [1] | Potency [2] | Potency [3] | Potency [4] | Potency [7]

CCC(=O)O[C@H]1[C@H](O[C@@H]2[C@@H](C)[C@H](O[C@H]3C[C@@](C)(OC)[C@@H](O)[C@H](C)O3)[C@@H](C)C(=O)O[C@H](CC)[C@@](C)(O)[C@H](O)[C@@H](C)C(=O)[C@H](C)C[C@@]2(C)O)O[C@H](C)C[C@@H]1N(C)C
inactive: Potency [1] | Potency [2] | Potency [3] | Potency [4] | Potency [6]
47.1 µM (active) and inactive: Potency [8]
9.07 µM (active) and inactive: Potency [7]

Cc1ccc(C(C)(C)C)cc1
inactive: Potency [1] | Potency [2] | Potency [3] | Potency [4] | Potency [7] | Potency [6] | Potency [8]

C=C[C@H]1CN2CC[C@H]1C[C@H]2[C@H](O)c1ccnc2ccc(OC)cc12
inactive: Potency [1] | Potency [2] | Potency [3] | Potency [4] | max activation [5] -0.698%

OCCNCCO
54.5 µM (active) and inactive: Potency [7]
inactive: Potency [1] | Potency [2] | Potency [3] | Potency [4] | Potency [6] | Potency [8]

NCCN
inactive: Potency [1] | Potency [2] | Potency [3] | Potency [7] | max activation [5] -1.7% | Potency [9] | Potency [10]
active: Potency [6] 31.7 µM

CCCCCCCCCCCCO
inactive: Potency [1] | Potency [2] | Potency [3] | Potency [4] | Potency [7] | Potency [6]

Nc1ccc2c(O)cc(S(=O)(=O)O)cc2c1
inactive: Potency [1] | Potency [3]
active: Potency [2] 48.6 µM and 19.3 µM | Potency [4] 27.3 µM and 21.7 µM | Potency [7] 30.7 µM | Potency [6] 35.6 µM and 71 µM | Potency [8] 79.8 µM and 50.2 µM

O=S1(=O)CCCO1
inactive: Potency [1] | Potency [2] | Potency [3] | Potency [4] | Potency [7] | Potency [6] | Potency [8]

Nc1ccc2c(c1)C(=O)c1ccccc1C2=O
active: Potency [2] 53.5 µM and 54.5 µM | Potency [4] 30.1 µM | Potency [7] 190 nM and 486 nM | Potency [8] 8.78 µM and 35.6 µM
inactive: Potency [1] | Potency [3]

CC(=O)Oc1c(C)c(C)c2c(c1C)CC[C@@](C)(CCC[C@H](C)CCC[C@H](C)CCCC(C)C)O2
inactive: Potency [1] | Potency [2] | Potency [3] | Potency [7] | max activation [5] -0.642% and -1.19% | Potency [9] | Potency [10] | Potency [6] | Potency [8]
